Reference: PubChem BioAssay (NCI)
About 79,000 compounds went through this panel and 15% of them were active in at least one assay; those are over-represented in the sample as a whole. Unmarked numbers belong to inactive results. Activity calls are given as the source filed them. No stated cut-off is given here; in the data, active means growth inhibition above about 70%; inactive means the rest.

Assay: NCI Yeast Anticancer Drug Screen. Data for the rad50 strain (AID 155);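 further: 0% = growth of vehicle-only cultures of the same strain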
Details: S. cerevisiae rad50 strain growth inhibition, active compounds read high
Protocol: Growth inhibition of yeast strains with defined genetic alterations is measured as a screen for potential anti-cancer activity. Selected strains with alterations in DNA damage repair or cell cycle control were exposed to compounds and growth inhibition was measured relative to vehicle treated controls. The strain used in this assay is rad50

[1] = at 5.0 µM (retest, dose inferred, filed as 0.5)
[2] = at 50.0 µM (retest, dose inferred, filed as 5.0)

Row | Compound | growth inhibition [1] | growth inhibition [2] | growth inhibition (at 50.0 µM)
1 | CC(=O)NC1=C(Oc2ccccc2)C(=O)c2ccccc2C1=O | 94% (active) | 99% (active) | 99.2% (active)
2 | CS/C(N)=N/NC(=O)CCC(=O)Nc1cc(Cl)c(Cl)cc1Cl | 3% | 16% | 24.7%
3 | O=C(CSC1=NNC2(C(=O)N1)c1ccccc1-c1ccccc12)NC(=S)Nc1ccccc1 | -3% | 95% (active) | 96.2% (active)
4 | CC(C(=O)O)c1c(-c2ccccc2)ccc2ccccc12 (configuration not stated) | 37% | 3% | 38.9%
5 | CCN(CC)CCCC(Nc1c2ccc(Cl)cc2nc2ccc(OC)cc12)c1cccs1 (configuration not stated) | 91% (active) | 74% (active) | 81.5% (active)
6 | CCC(=O)Sc1ccccc1C(=O)Nc1ccc(Cl)cc1 | 18% | 43% | 88.5% (active)
7 | CCCCN(C)C(=S)N/N=C(\C)c1ccccn1 | 56% | 99% (active) | 99.5% (active)
8 | O=C(CNC(=O)c1ccccc1)NNc1ccccc1 | 16% | 62% | 86.7% (active)
9 | Cc1c(CCl)c(=O)oc2c(C)c3occ(CCl)c(=O)c3cc12 | 6% | 12% | 80.1% (active)
10 | Oc1c(Br)cc(Cl)cc1C(c1cc(Cl)cc(Br)c1O)C(Cl)(Cl)Cl | 0% | 98% (active) | 96% (active)
11 | COc1cc(/C=C(/C)C[N+](=O)[O-])ccc1O | 54% | 99% (active) | 99.5% (active)
12 | CCN(CC)Cc1cc(N=Nc2c(O)ccc3c(N=Nc4ccc(O)c(CN(CC)CC)c4)c(O)ccc23)ccc1O | 62% | 86% (active) | 96.4% (active)
13 | O=C(O)Cc1ccccc1CCc1ccccc1Cl | -26% | 74% (active) | 85.2% (active)
14 | COc1ccc(N=N/N=c2\sc3cc(OC)ccc3n2C)cc1 | 7% | 80% (active) | 29.4%
